Data published in the supplement of paper PMC6555819.

Legend:
Assay in all cases: PBM binding z-score (relative to random genomic background probes); higher = stronger binding; sequences stand for … in GC…GCGATTGACAGCGTAGAATGAAGG
[1] = system: RARb homodimer (NR concentration 270 nM)
In short: (§1)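 On custom Agilent 4×180K arrays, double-stranded probes with 34-nt variable regions carried direct-repeat seeds, single-nucleotide variants, half-site ablations or random human genomic background. Ligand-free nuclear receptor dimers were applied for 1 h, and binding was read with antibodies against each partner (one per run). Binding z-scores come from regression-normalized fluorescence, with the random background probes as reference.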

[2] = system: RARg:RXRa (NR concentration 270 nM, RXRa partner concentration 90 nM)
In short: as §1

[3] = system: RARg homodimer (NR concentration 270 nM)
In short: as §1

[4] = system: RXRa DBDmut IVT, anti-RXR (DBD mutation: RXRa K156A/R161A, NR concentration 90 nM)
In short: as §1

[5] = system: RXRa homodimer (NR concentration 180 nM)
In short: as §1

[6] = system: THRa:RXRa (NR concentration 90 nM, RXRa partner concentration 90 nM)
In short: as §1

[7] = system: THRa homodimer (NR concentration 90 nM)
In short: as §1

[8] = system: VDR homodimer (NR concentration 270 nM)
In short: as §1

[9] = system: VDR:RXRa (NR concentration 270 nM, RXRa partner concentration 90 nM)
In short: as §1

Sequence	PBM binding z-score [1]	PBM binding z-score [2]	PBM binding z-score [3]	PBM binding z-score [4]	PBM binding z-score [5]	PBM binding z-score [6]	PBM binding z-score [7]	PBM binding z-score [8]	PBM binding z-score [9]
TCGAGTAGGTTACCAATGGGGCATACAGCTTTCT	0.633	1.41	0.627	0.223	1.01	0.248	-0.753	-0.212	–
GCTGCTAGGTCAACTGATGGTCAGCTCAAGCTCG	3.67	5.5	5.38	1.62	2.96	3.09	1.25	0.00206	1.59
ATCCAAAGGTCGTGAGGTGAGTATACAGAAAGGC	3.47	5.02	4.46	1.72	5.91	3.66	1.97	1.63	3.91
GGAACGAGTGCAAGTTGATAGCAGAGTTTGATGG	-0.0389	-0.00885	0.227	3.42	0.155	-0.241	-0.787	2.87	0.646
CGTACTGGGCCAAGGTCATTGATCAGTCAAAGCA	3.36	3.89	3.26	1.57	3.05	3.42	2.56	3.55	3.3
TCATATAGGTAAAAGGTAAAAGTCGGTGTGGTAA	0.553	0.857	0.169	1.88	1.94	0.886	0.222	0.494	1.33
CAAACTATGTCACCGGAAGGTCAAAGTCCGCATG	4.63	5.37	4.06	1.32	4.15	3.11	1.99	2.33	3.84
GCTTGTAGATCACGGTTAAGAAAGACTAAGCTAA	-0.369	-0.304	-0.36	0.053	-0.526	-0.523	-1.01	-0.582	-0.34
CGTCCAAGGTCAAGGTCAGTAAAAGAGACTCGAA	4.79	6.66	7.87	3.57	6.53	4	3.52	3.34	4.65
ACTCGGAGGACAAAGGTCAGAGCGACGCCAGTGA	4.63	6.19	5.38	1.24	5.37	3.66	0.5	1.18	3.47
TAGCCTAGGTCACGCGGGCCAGTATAGTGTCGGC	3.49	5.13	5.55	0.633	4.2	3.74	1.61	0.563	3.35
TCATAGAGGTAAATGCTAGGTGAAAGTCCGATCT	0.335	0.753	0.235	0.932	0.849	1.94	0.361	-0.248	0.364
ACTATTAGTTGACTAAGGGCAACCGATACGACGC	1.55	0.953	1.33	0.698	0.794	1.72	0.967	0.874	1.29
ACTAGCAGGCCAAGTTTGGCTCACTCAAACAAAG	-0.243	-0.36	-0.0918	-0.118	-0.415	-0.267	-0.863	-0.448	-0.767
CATACAGGGTCAGCTAGGCCAGAGTGGGGACGGC	3.76	4.58	4.75	1.4	4.23	3.12	1.52	1.59	4.01
CCTACTGGACCACGAAAGGTCATTGATTCAGTGA	4.5	4.44	3.94	1.31	5.46	3.36	1.6	2.68	4.17
TAGCCTAGGTCATGCCGGCCAGTATAGTGTCGGC	2.79	3.6	3.93	0.522	2.62	2.72	0.854	0.14	1.95
GCCGACAGGTGAAACGCAGGTAACTCAGGGTGGC	-0.0352	0.819	0.229	-0.346	0.514	1.35	-0.657	-0.993	-0.543
GCATATAGGTAATACAAGGTGGAAGTCCGATTGT	-0.533	0.279	0.315	0.235	0.566	2.03	-0.457	-0.109	-0.118
TCTTGTAGATCAACACGAGGTTAAGAAAGATCGA	0.596	0.823	0.361	0.555	1.07	1.57	0.0132	0.099	0.895
GCGACTGGGGCATCAGCAGGTCACCATAACTTAA	3.25	3.79	2.47	-0.121	2.14	3.02	1.44	0.619	1.75
GGAACGAGGGGATTCGAGTTGATAGCATGGCGAT	-0.999	-0.337	-0.0526	-0.0556	-0.258	0.618	-0.631	0.0927	–
CCTAGTTGCTCAGGAGGTCACACACCGGATATGA	4.04	4.26	3.65	1.26	4.71	3.75	2.69	2.65	3.76
GGAACGAGGGCATTCGAGTTGTTAGCATGGCGAT	0.647	0.902	1.17	2.89	0.659	2.06	-0.524	2.43	2.82
TCTGCTAGGTCAGTTGGTTAGCTAACGAGCTGCC	2.11	2.15	2.76	0.517	0.728	1.15	-0.142	-0.573	0.227
AATACAGGGTCTCTAGGCCAGAGTAGGTACGAAT	0.256	0.0798	0.292	-0.254	-0.15	0.0248	-0.0749	0.143	-0.299
GTACCAAGGTGAATAGGTCGTTCATGAGTAGGCG	1.96	2.67	1.47	0.154	1.99	1.78	0.565	0.67	1.06

Sequence	PBM binding z-score [1]	PBM binding z-score [2]	PBM binding z-score [3]	PBM binding z-score [4]	PBM binding z-score [5]	PBM binding z-score [6]	PBM binding z-score [7]	PBM binding z-score [8]	PBM binding z-score [9]
AGTCAAAGATCAGGACGAGGTAACGTAAAGCACG	-0.273	0.544	0.425	-0.798	0.431	2.27	1.16	-0.321	-0.216
TCTGCTAGGTCAACGATCGTCAGCTAATCTGCTA	2.88	4.06	4.96	0.835	2.44	2.6	0.335	-0.498	1.03
TCTATTAGTTGAAGGGCAAGCGACGAGTCCGTTT	1.28	0.558	0.708	1.59	0.725	0.196	0.0509	1.23	0.979
AGACAAAGTTCATCTAGGTAACGTAAGATATGCT	4.12	5.68	5.87	5.05	4.64	3.07	0.133	5.21	5.16
ATCTCTAGGTATGACTCAGTTCAGTGAAGAACGC	0.676	0.285	0.329	0.685	0.0899	0.451	0.83	1.5	1.01
CCTTACGGGTCATGGTTATAGCACGGGTGGTACG	3.03	4.4	3.82	0.187	4.81	2.67	-0.082	0.582	3.23
TCTTGTAGATCAATAGAGGTTATGAAAGTGCGCT	1	1.01	0.611	1.05	1.55	2.33	-0.187	0.0483	1.92
ACTAGTTGGTCAGGTGAGGTCACACACAATTCGG	4.31	4.16	4.17	1.23	4.21	4.85	5.01	4.61	4.8
CCTTACGGGTCACTCCAGGTTATTGCATCGGAGT	3	4.17	3.98	1.4	3.97	4.94	0.878	1.95	4.46
TAGCCTAGGTCATTCAGGGGCCATTATAGAAAGC	3.54	6.28	4.48	2.04	3.12	3.69	1.13	1.96	4.23
CTCGAAAGGTCGGTTGAGTTGAGTATACGGATAA	1.34	2.4	2.35	1.33	1.81	3.4	0.44	1.37	3.45
ATCGAGAGGTCGACGAGGTGAGTATACACCGTTT	1.94	3.1	2.85	1.07	3.46	3.58	0.777	1.52	–
CCTCGGAGGACAGAAGCTCAGAGCTGTCCGCTTT	-0.763	-0.638	-0.103	-0.29	-0.985	-0.606	-1.12	-0.819	–
GCAGACAGGTGAAACGGAGGTAACTCAGGGTGGC	0.345	1.4	0.25	-0.66	0.757	1.83	-0.0224	-0.566	–
ATATGTAGGTTAGCTGGGGTGATTCAGACTAGGC	1.08	0.84	0.761	0.484	0.872	4.14	1.26	0.601	–
AGTCAAAGTTCAACTAGGTAACGTAAGATATGCT	3.9	5.82	6.57	4.34	4.89	3	0.196	4.09	–
ATCTCTAGGTAGCCAAGTTCAGTGAATGCCGAAC	0.866	0.375	0.381	0.591	0.0776	0.48	0.337	2.15	–
CGTCCTAGGTCAAGGTCAGTGAAAGAGACTCGAA	4.34	5.41	6.43	2.02	4.55	3.82	2.95	1.93	–
ATCGAAAGTTCGAGGTGAGTATAGAGAAAGGGAA	1.28	1.69	2.19	1.85	1.41	1.7	0.158	1.09	–
TGTTGTAGATCAAAGGTTAAGAAAGCCGAAGCCT	1.46	2.08	1.36	-0.391	2.85	1.34	-0.597	-0.249	–
ATATGTAGGTTAGCTGGGGTCATTTAGACTAGGC	3.75	3.88	2.65	2.15	5.02	5.36	3	4.51	–
CAGCCTTGGTCAGGGCCAGTATAGGAGGAACGTT	0.149	-0.144	0.23	-1.06	-0.491	-0.654	-0.63	-0.985	–
CTAACTAGGTCAGAACAGGACAGTGAAGGATGAT	2.03	1.85	3.26	0.797	1.07	3.55	0.222	-0.144	–
AATACAGGGTCATCGTAGGCCAGAATACGCACAG	3.68	5.69	5.13	3.5	6.42	4.4	1.5	3.25	–
ATCGAAAGGTCGACGAGGTGAGTTTACACCGTTT	3.04	4.11	3.94	1.48	4.05	3.8	0.782	2.35	–
GATGCTAGGTCAACTGATGGTCAGCTAAAGCTCG	3.45	5.12	5.33	1.06	2.84	2.98	0.992	-0.0193	–
